Compound activity deposited in PubChem by National Center for Advancing Translational Sciences (NCATS).
Rows were chosen to be rich in hits. Some 14% of all compounds tested hit in one or more screens of this group.
HADH2 inhib – blocks human hydroxyacyl-CoA dehydrogenase type II | 73,000 compounds, 3.4% hits | AID 886 | recombinant HADH2, NADH fluorescence, beta-hydroxybutyryl-CoA | Potency, µM (titrated, usually from 57.1 µM), inactives show at the highest dose activity change, negative = inhibition, actives largely listed as inhibitors | Q99714; note: potency is the fitted concentration of half-maximal effect; % is set by controls: 0 for no effect and ±100 for the full control effect; nearly all actives have a fitted effect of over 60% in size
Target sequence (Q99714 whole entry, looked up, one chain of several): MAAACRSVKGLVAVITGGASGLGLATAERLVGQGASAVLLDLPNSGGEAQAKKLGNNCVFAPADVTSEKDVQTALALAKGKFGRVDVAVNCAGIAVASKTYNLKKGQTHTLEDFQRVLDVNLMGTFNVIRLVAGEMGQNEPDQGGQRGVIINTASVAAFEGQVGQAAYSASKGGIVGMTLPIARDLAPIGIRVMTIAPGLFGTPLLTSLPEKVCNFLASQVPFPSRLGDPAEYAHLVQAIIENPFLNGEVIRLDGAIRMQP
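Buffer 100 mM Tris-HCl pH 9.0/0.01% Tween-20; HADH2 20 nM; NAD+ 1 mM; beta-hydroxybutyryl-CoA 90 uM (all final). 15 min cpd preincubation, RT.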
A350 autofl – A350 region autofluorescence | Compound autofluorescence, 340/450 nm, Alexa 350 dye-equivalents; stronger effect = higher value | AID 590 | 59,000 compounds, 11% hits | max dye-equivalent concentration, M; in the data active = max dye-equivalent concentration above about 10 nM; inconclusive = mostly about 1.1 nM to 9.6 nM
CRE-bla Fsk – CRE-bla signaling modulation under forskolin stimulation; CHO CRE-bla reporter (cAMP response element driving beta-lactamase), forskolin EC10, beta-lactamase ratio; Potency, µM (top dose mostly 38.2 µM), for the others: at the top dose activity change, negative = inhibition, actives largely listed as activators; 71,000 compounds, 2.5% hits; AID 662; active = well fitted activation curve with a large enough effect in the signal ratio, with a control signal flat, not every such curve was filed as active; inconclusive = small, poorly fitted or top-dose-only effect, or effect the other way, or a change in a side signal; the % refers to the signal ratio; note: potency is the fitted concentration of half-maximal effect; % of control where 0% means no effect
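AC50 values, positive or negative, reflect shifts in EC10 NKH 477-induced CRE-bla reporter activity in CHO cells. Incubation lasted 3 h at 37 °C before CCF4 substrate (2 h, room temperature) and ratiometric 460/530 nm reading.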
AID923 – qHTS Assay for Allosteric/Competitive Inhibitors of Caspase-1: Spectroscopic Profiling in AFC Spectral Region. compound fluorescence, AFC spectral region (405/520 nm). Potency, µM (top dose mostly 57.5 µM), for inactives: top-dose fluorescence increase, most hits filed as activators. 75,000 compounds, 1.1% hits; note: potency is the fitted concentration of half-maximal effect; 0% is about no effect
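Baseline compound fluorescence (AFC region, 405 nm ex/520 nm em) taken from the intercept of kinetic reads with 50 nM caspase-1 and 5 uM Ac-WEHD-AFC; normalized to an on-plate AFC standard curve; compounds titrated up to 57 uM.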
HSD17B inhib – inhibitors of human HSD17B10 dehydrogenase | Potency, µM (highest dose often 57.1 µM), for the others: top-dose activity change, negative = inhibition, usual class: inhibitors | recombinant HSD17B10, NADH fluorescence kinetic | Q99714 | 75,000 compounds, 7.6% hits;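 note: the protocol describes HADH2 (HSD17B10) and not the HSD17B4 of the title; potency is the fitted concentration of half-maximal effect; % is set by controls: 0 for no effect and ±100 for the full control effect; nearly all actives have a fitted effect of over 70% in size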
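Enzyme plus compound, 15 min room temperature; substrate mix added (NAD+ 1 mM, beta-hydroxybutyryl-CoA 90 uM final); plates read kinetically for NADH fluorescence. HADH2 was His-tagged, E. coli-derived, 20 nM.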
4MU fluor – compounds fluorescent in 4-MU spectral region. compound autofluorescence, 340/450 nm, 4-MU equivalents; stronger effect = higher value. max dye-equivalent concentration, M. 59,000 compounds, 11% hits; in the data active = max dye-equivalent concentration above about 10 nM; inconclusive = mostly about 1.1 nM to 9.6 nM
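Compounds in 100 mM Tris, pH 8.0, incubated 15 min at room temperature, then fluorescence read at 340 nm excitation/450 nm emission. Signal converted to 4-MU dye-equivalent concentration using an on-plate six-point 4-MU standard curve.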
* marks the source's active call; other numbers are inactive results; i = inactive; ? = inconclusive; . = not tested or not shown; ! = not active in a repeat; [ ] = dose if it differs, or a comment. Unless noted, calls come from the whole dose curve; as a rule, active = well fitted curve in the direction sought with a large enough effect; inconclusive = small, poorly fitted or top-dose-only effect, or another doubt; inactive = no such curve, though single readings can be large; an effect the other way counts as inactive or inconclusive.

SMILES | HADH2 inhib | A350 autofl | CRE-bla Fsk | AID923 | HSD17B inhib | 4MU fluor
CNC(=O)[C@H](C)/C=C(\c1cccnc1)C(NC(=O)OCc1ccccc1)c1ccc(C(=O)OC)cc1 (stereo not given in full) | 10% | . | -10% | -1% | -2% | .
CCC(C(=O)O)n1nnc(-c2ccc(-c3ccc(OC)cc3)cc2)n1 (stereo not given) | 8% | i | -6% | -1% | 32µM* | i
O=C(Nc1ccccc1)N1CCCC2(CCN(C(=O)c3cccc(F)c3)CC2)C1 | 4% | i | -10% | 0% | -1% | i
CC(=O)OC1CC[C@]2(C)C(CC(OC(C)=O)[C@@]3(C)C4=CC(=O)OC(c5ccoc5)[C@]4(C)CCC23)C1(C)C (stereo not given in full) | . | . | . | -2% | -2% | .
CCOC(=O)c1sc(NC(=O)CSc2ccccn2)c(C#N)c1C | 7% | i | -14% | -1% | 2% | i
COc1cc(C2C(C#N)=C(N)Oc3cc(C)oc(=O)c32)cc2c1OCO2 (stereo not given) | -24% | i | 6% | -2% | 20µM* | i
CC(=O)CC(=O)NC(=NC1CCCCC1)Nc1nc(C)cc(C)n1 | -7% | 1.2e-08M* | 2% | 0% | -14% | 1.1e-08M*
COc1ccccc1Oc1c(C)oc2c(CN3CCN(C)CC3)c(O)ccc2c1=O | ? | 1.6e-06M* | 5% | 10% | 32µM* | 1.1e-06M*
O=c1c(-c2ccc(Br)cc2)coc2c(CN3CCOCC3)c(O)ccc12 | -12% | 1.8e-07M* | 13% | 1% | 32µM* | 1.4e-07M*
CC#CC(C)C(OCOC)C(CC(C)Cc1cc(Br)cc(OCc2ccccc2)c1OC)OC (stereo not given) | 9%[11.4 µM] | . | . | 1%[11.5 µM] | 1%[11.4 µM] | .
CCOC(=O)N1CCN(C(=O)c2cn(CCOC)c(=O)c3c2c2ccccc2n3C)CC1 | ? | 6.2e-07M* | 8% | 0% | 25µM* | 5.8e-07M*
CN(Cc1cccc2ccccc12)Cc1cccc2ccccc12 | -8%[11.4 µM] | i | -5%[7.6 µM] | 0%[11.5 µM] | 0%[11.4 µM] | i
Cc1ccc(CSc2nc3c(c(=O)[nH]2)C(c2ccncc2)C2=C(CCCC2=O)N3)cc1 (stereo not given) | -15% | 8.6e-08M* | -8% | 2% | 25µM* | 1e-07M*
Cc1cccc(N2CCN(C(=O)c3ccncc3)CC2)c1C | 3% | i | -20% | 0% | 11% | i
COc1ccc(OC)c(-c2nnc(SCC(=O)N3CCOCC3)o2)c1 | -5% | ? | 22% | -1% | -13% | i
OC[C@@H]1O[C@@H](n2cnc3c(SCc4ccccc4)ncnc32)[C@@H](O)[C@H]1O | 21%[11.4 µM] | i | 1%[7.6 µM] | 0%[11.5 µM] | 5%[11.4 µM] | i
CC(O)CNc1nc2ccccc2n1-c1ncnc2sc3c(c12)CCC3 (stereo not given) | 0% | i | ? | -2% | 3% | i
O=C(O)CCc1ccc(-c2cccs2)n1-c1ccc(C(=O)O)cc1 | 13µM* | . | -4% | -1% | ? | .
COc1cccc(-c2nnc(NC(=O)c3ccc(S(=O)(=O)N4CCOCC4)cc3)o2)c1 | -2% | i | -17% | -1% | -11% | i
CN1CCCN(C)C1c1cc([N+](=O)[O-])ccc1O | -17%[11.4 µM] | i | 14%[7.6 µM] | 1%[11.5 µM] | 8%[11.4 µM] | i
CC(=O)c1c(COC(=O)c2cccnc2)nc2ccccc2[n+]1[O-] | 2% | 1.7e-08M* | ? | 0% | 1% | ?
Cc1cc2cc(C(c3nnnn3Cc3ccco3)N3CCc4ccccc4C3)c(=O)[nH]c2cc1C (stereo not given) | -14% | 1e-08M* | -19% | 11% | ? | 1e-08M*
Cc1cc(N)c(-n2cc3c(=O)n(C)c(=O)n(C)c3c2)cc1C | 7% | 4.8e-08M* | -6% | 16% | 32µM* | 4.7e-08M*
COc1cc2c(cc1OC)-c1nncn1C(C)(C)C2 | 4% | i | 13µM* | 0% | -3% | i
O=C1CCCC2=C1C(c1ccc(Br)cc1)c1c([nH]c(=S)[nH]c1=O)N2 (stereo not given) | 10µM* | ? | 8% | -1% | 10µM* | ?
SMILES | HADH2 inhib | A350 autofl | CRE-bla Fsk | AID923 | HSD17B inhib | 4MU fluor
Oc1cccc(-c2nc3ccccc3s2)c1 | 16µM* | i | -8% | -1% | -16% | i
COC(=O)c1ccc(C(NC(=O)OCc2ccccc2)/C(=C/[C@@H](C)C(=O)N[C@@H](CO)Cc2ccccc2)c2cccnc2)cc1 (stereo not given in full) | 2% | . | -21% | 1% | 8% | .
Oc1ccc(N2CCN(c3ncnc4sc5c(c34)CCC5)CC2)cc1 | 13µM* | i | -26% | 1% | ? | i
Nc1c[n+](N2CCOCC2)no1 | ? | . | ? | -1% | 13µM* | .
C=CCN1CCc2c(cc(O)c(O)c2Cl)C(c2cccc(C)c2)C1 (stereo not given) | 0.25µM* | . | . | -1% | ? | .
O=C(c1cccc(F)c1)N1CCC2(CC1)CN(c1ccncc1)C2 | 2% | i | 6% | 2% | 9% | i
Cc1ccnc(NC(=O)COC(=O)C2COc3ccccc3O2)n1 (stereo not given) | -3% | 1.7e-08M* | ? | 0% | 27% | 1.6e-08M*
COCC(=O)N1CCC2(CC1)CCN(c1ccc(-c3ccccc3)cc1)CC2 | -8% | i | 4% | 2% | -22% | i
CC(C)CCNC(=O)C(c1ccco1)N(C(=O)Cn1nnc2ccccc21)c1ccc2c(c1)OCO2 (stereo not given) | 12% | i | -16% | -3% | -1% | i
CC(=O)OC[C@@H]1O[C@@H](O/N=C2/C[C@@H](O)[C@@H](O)[C@@H]3[C@@H]4C(=O)N(C5CCCCC5)C(=O)[C@H]4CC[C@H]23)[C@H](OC(C)=O)[C@H](OC(C)=O)[C@@H]1OC(C)=O | 5%[11.4 µM] | . | . | -2%[11.5 µM] | 2%[11.4 µM] | .
COc1ccc2[nH]c(=O)c(C(c3nnnn3CC3CCCO3)N3CCc4ccccc4C3)cc2c1 (stereo not given) | -30% | 1.4e-07M* | ? | 4% | -1% | 1.4e-07M*
COC(=O)c1ccc(C(NC(=O)OCc2ccccc2)/C(I)=C/[C@@H](C)C(=O)NCc2ccncc2)cc1 (stereo not given in full) | 4% | . | -10% | 2% | -8% | .
COC(=O)[C@H](Cc1ccccc1)NC(=O)C/C=C\[C@@H](C)[C@@H](CO)OC | -3%[11.4 µM] | . | . | -4%[11.5 µM] | 2%[11.4 µM] | .
CN(CCNC(=O)c1cc2c(=O)n(C)c3ccccc3c2n1C)Cc1ccccc1 | ? | . | ? | -3% | ? | .
O=C1CCC(=O)N1c1cccc(-c2nc3ccccc3o2)c1 | 0% | . | 5% | -1% | 32µM* | .
CCOC(=O)c1ccc(NC(=O)c2nn(C)cc2Br)cc1 | 21% | . | 10% | -1% | ? | .
